Laboratory results reported in PubChem BioAssay AID2289 (National Center for Advancing Translational Sciences (NCATS), 2010).
About 3,300 (0.97%) of roughly 340,000 compounds were called active. Inconclusive results (about 9%) are left out. Calls come from the whole dose curve; as a rule, active = well fitted inhibition curve with a large enough effect; inconclusive = small, poorly fitted or top-dose-only effect, or effect the other way; inactive = flat fitted curve, though single readings scatter. The list shows a part of the results.

Experiment: qHTS Assay for Modulators of miRNAs and/or Inhibitors of miR-21; note: nearly all actives have a fitted effect of over 55% in size
Settings: HeLa miR-21-FLuc reporter, luciferase luminescence, 48 h; actives lower the signal
Method in brief: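 Using DMEM plus 10% FBS, HeLa miR-21-FLuc cells are incubated with test compounds (final up to about 40uM) for 48 hours; firefly luciferase signal is then imaged following reagent-mediated lysis.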
Potency is the fitted concentration of half-maximal effect.

Potency, active:
COc1ccc(Cl)cc1NC(=O)Cn1ccn(Cc2ccc(C)cc2)c(=O)c1=O 7.36 µM, COCCNC(=O)c1cc(-c2cccs2)on1 13.1 µM, COCCNC(=O)c1cc(-c2cccc(Cl)c2)on1 4.14 µM, O=C(NCCN1CCOCC1)c1cc(-c2cccs2)on1 14.7 µM, O=C(NCCCN1CCOCC1)c1cc(-c2cccs2)on1 16.5 µM, O=C(NCCc1ccccc1)c1nc(-c2cccs2)no1 11.7 µM, COc1cc(/C=N/n2c(C)n[nH]c2=S)ccc1OCc1ccccc1 6.56 µM, Cc1n[nH]c(=S)n1/N=C/c1ccccc1OCc1ccc(Cl)cc1 14.7 µM, COc1cc(/C=N/n2cnnc2)ccc1OCc1ccc(C)cc1 4.14 µM, COc1cc(/C=N/n2cnnc2)ccc1OCc1ccccc1 18.5 µM, Cc1n[nH]c(=S)n1/N=C/c1ccc(OCc2ccc(Cl)cc2Cl)cc1 16.5 µM, Cc1cc(C)cc(NC(=O)c2cc(CN3CCCC3)on2)c1 11.7 µM, CCOC(=O)c1cccc(NC(=O)c2cc(CN3CCCC3)on2)c1 2.33 µM, COc1ccc2c(Sc3ccccc3)c(C(=O)NCCc3ccc(Cl)cc3)[nH]c2c1 0.464 µM, O=C(NCCc1ccccc1)c1ccc(Cl)cc1[N+](=O)[O-] 8.26 µM, O=C(NCCc1ccccc1)c1cccc([N+](=O)[O-])c1 8.26 µM, N#Cc1ccc(C2N=C(c3ccccc3)NO2)cc1 (centres undefined) 0.585 µM, COc1ccc(C2N=C(c3ccccc3)NO2)cc1OC (centres undefined) 5.21 µM, Clc1ccc(OCc2noc(-c3ccsc3)n2)c(Cl)c1 4.14 µM, COc1ccccc1-c1nc(COc2ccc(Cl)cc2Cl)no1 7.36 µM, COc1ccccc1/C=C/C=N/n1c(-c2ccccn2)n[nH]c1=S 8.26 µM, CCOC(=O)c1c(C)oc2cc(Cl)c(O)c(CN(C)C)c12 14.7 µM, O=C(N/N=C/c1ccc(Br)cc1)c1ccc(Br)o1 3.29 µM, C/C(=N/NC(=O)c1ccc(Br)o1)c1ccc(C)o1 10.4 µM, COc1cccc(-c2noc(COc3ccccc3Cl)n2)c1 16.5 µM, Cc1ccc(OCc2nc(-c3ccccc3)no2)cc1 5.21 µM, COc1ccccc1OCc1nc(-c2cccc(C)c2)no1 6.56 µM, CSc1nc(O)c(/C=C2\C=Nc3ccccc32)[nH]1 16.5 µM, COc1ccc(/C=C2\OC(=O)c3c(OC)cccc32)cc1OC 2.93 µM, COc1cc(/C=C2\OC(=O)c3c(OC)cccc32)ccc1O 7.36 µM, COc1cccc2c1C(=O)O/C2=C/c1ccc2c(c1)OCO2 0.233 µM, COc1cccc(/C=N/NC(=O)c2cccc(N3CCCC3=O)c2)c1 5.85 µM, c1csc(-c2nc(N3CCCCC3)no2)c1 2.93 µM, CCOC(=O)c1sc(=NC(=O)c2cccs2)n(C)c1C 0.293 µM, CCOC(=O)c1sc(=NC(=O)c2ccccc2Br)n(C)c1C 1.04 µM, CCOC(=O)c1sc(=NC(=O)c2ccc(Cl)s2)n(C)c1C 0.233 µM, Cc1ccc2c(c1)sc(=NC(=O)c1cccs1)n2C 0.0521 µM, O=C(NC(N1CCOCC1)C(Cl)(Cl)Cl)c1ccco1 (centres undefined) 2.93 µM, O=C(CCc1ccc(S(=O)(=O)NC2CCCCC2)cc1)NCc1ccccn1 7.36 µM, Cc1cc(-n2c(SCc3ccccc3F)nc3[nH]ncc3c2=O)ccc1Cl 4.65 µM, O=c1c2c3c(sc2ncn1-n1cccc1)CCCCC3 11.7 µM, COc1ccc(OC)c2nc(-c3ccc4c(c3)OCO4)ccc12 0.736 µM, CC(=O)c1cc2c(C)c(C(=O)c3ccccc3)oc2cc1O 0.521 µM, Cc1c(C(=O)c2ccccc2)oc2ccc3ccccc3c12 2.93 µM, CCN(CC)S(=O)(=O)c1ccc(-c2cn3ccc(C)cc3n2)cc1 0.927 µM, Cc1cc(/C=C(\C#N)C(=O)Nc2ccccc2F)c(C)[nH]1 0.521 µM, O=C(NCCSc1ccccc1)c1ccccc1Cl 1.65 µM, Cc1ccccc1SCCNC(=O)c1ccccc1Br 16.5 µM, COC(=O)c1sc(NC(=O)COc2ccccc2)nc1C 7.36 µM, COC(=O)c1sc(NC(=O)CSc2nnnn2C)nc1C 6.56 µM, CNc1nc(C)c(C(=O)OCc2ccccc2)s1 16.5 µM, CCOC(=O)c1sc(Nc2ccccc2)nc1C 4.14 µM, CCOC(=O)c1sc(Nc2ccccc2Cl)nc1C 4.65 µM, CCOC(=O)c1sc(NC(=O)c2ccccc2OC)nc1C 0.261 µM, Cc1ccccc1C(=O)N/N=C/c1ccsc1C 2.33 µM, Cc1ccccc1/C=N/NC(=O)c1sccc1C 1.47 µM, CCC1CCCCN1C(=O)c1cc(-c2ccc(Cl)c(Cl)c2)on1 (centres undefined) 7.36 µM, O=C(c1cc(-c2ccc(Cl)cc2)on1)N1CCCC1 0.521 µM, c1ccc(-c2cc(-c3ccccc3)on2)cc1 1.04 µM, O=C(c1cc(-c2ccc(Cl)cc2)on1)N1CCCCCC1 1.47 µM, O=C(c1cc(-c2ccccc2)on1)N1CCCCCC1 3.29 µM, O=C(c1ccccc1-c1nc(-c2ccccc2)no1)N1CCCC1 18.5 µM, COc1ccccc1CCC(=O)Nc1ccc(C)cc1Cl 16.5 µM, Cc1ccc(Sc2ncccc2COC(=O)NC(C)C)cc1 16.5 µM, O=C1N=C(N2CCOCC2)S/C1=C\C=C/c1ccccc1 10.4 µM, Nc1ccc(-c2nc3ccccc3s2)cn1 1.47 µM, Nc1ccccc1-c1nc2ccccc2s1 5.85 µM, N#Cc1ccc(N2Cc3ccccc3C2=NC(=O)c2cccs2)cc1 8.26 µM, CCOC(=O)c1ccc(N2Cc3ccccc3C2=NC(=O)c2cccs2)cc1 3.29 µM
